This note sets out measurements from PubChem BioAssay (Tox21).

Structures are written as SMILES. Records with an inconclusive call do not appear. A number with no mark means an inactive call. Calls of active or inactive are those of the source. Unless noted, calls come from the whole dose curve; as a rule, active = well fitted curve in the direction sought with a large enough effect in the repeat runs; inconclusive = weak or mixed curves; inactive = no such curve, though single readings can be large; an effect the other way counts as inactive or inconclusive.

The nature of test [1]: qHTS assay to identify small molecule agonists of the RXR signaling pathway - cell viability counter screen (AID 1159529). Note: series mostly up to about 77 µM; nearly all actives have a fitted effect of over 50% in size. Summed up: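 Luminescence from CellTiter-Glo (30 min, RT) measured viability in the same wells as the beta-lactamase reporter readout. Cells: GeneBLAzer RXR-alpha HEK 293T, 2% charcoal-stripped FBS. Compound exposure 16 hr, 37 C.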
Background: qHTS replaces the single test concentration by a dilution series.

Test [2] in a line: qHTS assay to identify small molecule antagonists of the retinoid acid receptor (RAR) signaling pathway - cell viability counter screen (AID 1159551). Note: nearly all actives have a fitted effect of over 35% in size. In a few lines: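 In this counter screen, the RARE-luciferase line C3RL4 was exposed for 6 h at 37 C and 5% CO2 to compounds with retinol at 1 uM final. Cellular ATP, read by luminescence, served as the viability measure.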
The nature of test [3]: qHTS assay to identify small molecule antagonists of the retinoic acid receptor (RAR) signaling pathway (AID 1159552; note: nearly all actives have a fitted effect of over 50% in size). In a few lines:
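Luminescence from a RARE luciferase reporter in C3RL4 cells served as read-out. Cells received compounds together with 1 uM final retinol and incubated 6 hr at 37 C before detection reagent was added for 30 min at room temperature.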

The nature of test [4]: qHTS assay to identify small molecule antagonists of the estrogen related receptor (ERR) signaling pathway from Tox21 library - cell viability counter screen (AID 1224834). Note: nearly all actives have a fitted effect of over 30% in size. Summed up:
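Counter screen run in ERR cells (2,000 cells/well): cells pre-incubated 6 h, then treated with compounds for 17.5 h at 37 C. Fluorescence was read 30 min after CellTiter-Fluor addition.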

The target of test [5] is Luciferin 4-monooxygenase (Photinus pyralis) (UniProt P08659). Kind of test: qHTS assay to identify small molecule inhibitors of firefly luciferase (AID 1224835). Note: nearly all actives have a fitted effect of over 25% in size. Note: potency is the fitted concentration of half-maximal effect. Summed up: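 Biochemical qHTS: compounds run as interplate titrations against purified firefly enzyme, with D-luciferin and ATP each at its KM concentration. Light output recorded by CCD imaging.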
Sequence of Luciferin 4-monooxygenase (Photinus pyralis) (P08659 whole entry, looked up): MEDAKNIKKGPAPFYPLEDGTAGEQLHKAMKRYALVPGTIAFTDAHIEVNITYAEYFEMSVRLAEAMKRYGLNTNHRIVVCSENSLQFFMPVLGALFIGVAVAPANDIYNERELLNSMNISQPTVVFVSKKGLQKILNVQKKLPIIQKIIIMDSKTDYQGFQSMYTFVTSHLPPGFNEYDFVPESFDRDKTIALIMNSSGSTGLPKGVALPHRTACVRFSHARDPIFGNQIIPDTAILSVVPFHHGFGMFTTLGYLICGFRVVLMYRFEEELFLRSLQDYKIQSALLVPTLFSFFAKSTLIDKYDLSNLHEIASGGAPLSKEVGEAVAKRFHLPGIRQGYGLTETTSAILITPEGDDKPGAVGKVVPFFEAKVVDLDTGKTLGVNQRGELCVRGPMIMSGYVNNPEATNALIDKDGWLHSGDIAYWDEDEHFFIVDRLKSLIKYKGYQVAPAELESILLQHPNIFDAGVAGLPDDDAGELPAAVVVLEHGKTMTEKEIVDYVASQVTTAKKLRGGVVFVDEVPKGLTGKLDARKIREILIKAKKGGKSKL
Test [6] can be described thus: qHTS assay to identify small molecule agonists of the constitutive androstane receptor (CAR) signaling pathway - cell viability counter screen (AID 1224836). Note: series mostly up to about 92 µM; nearly all actives have a fitted effect of over 45% in size. Summed up:
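Viability read-out: CellTiter-Fluor fluorescence after 23 h compound exposure at 37 C/5% CO2 in double-stable HepG2-CYP2B6-hCAR cells, with PK11195 present at 0.75 uM final; compounds tested in 15-point titration.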

Test [7] can be described thus: qHTS assay to identify small molecule antagonists of the constitutive androstane receptor (CAR) signaling pathway - cell viability counter screen (AID 1224837). Note: series mostly up to about 92 µM; nearly all actives have a fitted effect of over 45% in size. Summed up: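 CITCO at 50 nM final was added alongside compounds (15 concentrations) to double-stable hCAR/CYP2B6-2.2kb HepG2 cells. Following 23 hr at 37 C, cell viability was quantified by CellTiter-Fluor fluorescence intensity.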

Test [8] addresses Nuclear receptor subfamily 1 group I member 3 (Homo sapiens) (UniProt Q14994). Put plainly: qHTS assay to identify small molecule agonists of the constitutive androstane receptor (CAR) signaling pathway (AID 1224839). Note: nearly all actives have a fitted effect of over 15% in size. Note: potency is the fitted concentration of half-maximal effect. In a few lines:
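Luminescence read-out (ONE-Glo, 30 min, room temperature) from double-stable HepG2-CYP2B6-hCAR cells exposed 24 h to 15-point compound series in presence of 0.75 uM PK11195 final.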

The nature of test [9]: qHTS assay to identify small molecule antagonists of the estrogen related receptor signaling pathway with the pleiotropic PPARgamma coactivator (PGC) from Tox21 10K library - cell viability counter screen (AID 1224840; active = well fitted cell-killing curve with a large enough effect in the repeat runs, not every such curve was filed as active; note: nearly all actives have a fitted effect of over 40% in size). Summed up: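 Readout: fluorescence intensity from CellTiter-Fluor after 30 min at 37 C/5% CO2. Preceded by 17.5 h treatment of PGC/ERR cells with DMSO-dissolved compounds, added 6 h post-seeding.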

The nature of test [10]: qHTS assay to identify small molecule antagonists of the estrogen related receptor signaling pathway with the pleiotropic PPARgamma coactivator (PGC) from Tox21 10K library (AID 1224841; call rule not given here; note: actives are mostly falling curves and most rising ones were filed inactive; nearly all actives have a fitted effect of over 50% in size; note: potency is the fitted concentration of half-maximal effect). Summed up: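 One-Glo luminescence, measured after half an hour at room temperature, quantified reporter output of PGC/ERR cells. These had been plated at 2,000 per well, incubated 6 h, dosed with compounds in DMSO, then kept 18 h at 37 C.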

Test [11] in a line: qHTS assay to identify small molecule agonists of the retinoic acid receptor (RAR) signaling pathway (AID 1159553). Note: potency is the fitted concentration of half-maximal effect. Summed up: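 In this cell-based screen, 1,000 C3RL4 cells per well were cultured overnight, dosed with test chemicals in DMSO for 6 hr, and assessed for RARE luciferase luminescence.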
Test [12] deals with Nuclear receptor subfamily 1 group I member 3 (Homo sapiens) (UniProt Q14994). Put plainly: qHTS assay to identify small molecule antagonists of the constitutive androstane receptor (CAR) signaling pathway (AID 1224838). Note: nearly all actives have a fitted effect of over 40% in size. Summed up:
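Inhibition of CITCO-driven (50 nM final) CYP2B6 reporter expression is measured in HepG2 cells stably carrying hCAR. Fifteen compound concentrations are applied for 24 h at 37 C, followed by luciferase luminescence.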

The nature of test [13]: qHTS assay to identify small molecule agonists of the estrogen related receptor signaling pathway with the pleiotropic PPARgamma coactivator (PGC) from Tox21 10K library (AID 1224842). Note: nearly all actives have a fitted effect of over 15% in size. Summed up:
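PGC/ERR reporter cell line, 2,000 cells per well, incubated 6 h at 37 C before 23 nL compound in DMSO was added. After 18 h at 37 C, One-Glo luminescence read following 30 min at room temperature.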

Sequence of Nuclear receptor subfamily 1 group I member 3 (Homo sapiens) (Q14994 whole entry, looked up): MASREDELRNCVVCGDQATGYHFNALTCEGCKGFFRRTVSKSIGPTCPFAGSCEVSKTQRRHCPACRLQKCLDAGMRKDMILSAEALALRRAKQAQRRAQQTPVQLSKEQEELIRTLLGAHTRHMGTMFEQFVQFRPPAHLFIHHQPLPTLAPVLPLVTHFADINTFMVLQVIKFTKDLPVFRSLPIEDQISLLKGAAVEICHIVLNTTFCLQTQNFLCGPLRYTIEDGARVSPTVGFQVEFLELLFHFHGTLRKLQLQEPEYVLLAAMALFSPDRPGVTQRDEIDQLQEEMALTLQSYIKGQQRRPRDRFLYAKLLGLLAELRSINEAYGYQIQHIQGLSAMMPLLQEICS

Take `O=C(OCCCCCOC(=O)c1ccccc1)c1ccccc1`: the Potency result in [1], in [4], in test [5], in test [6], in test [7] and in test [8] was “inactive” in each case. The Potency entry in test [9] and in [10] was “inactive” in each case. Also, the outcome in [2] and in [3] was inactive.
With `O=C1c2ccccc2C(=O)C1c1ccc2ccccc2n1`, the Potency result in test [1], in [6], in test [7] and in [9] was “inactive” each time. Further, the outcome in test [2] and in test [3] was inactive. In addition, the Potency in test [11] is 0.108 µM (active); in test [5], 0.111 µM (active); in test [8], 6.05 µM (active).
For the compound `CCCCCCCCCC(C)C=O` (stereo not given), the Potency result in test [1], in [4], in test [6], in test [7], in test [12] and in test [8] was “inactive” throughout. The Potency entry in test [9] is “inactive”. Besides, the call in [2] and in [3] was inactive.
With `CCCCOC(=O)CC#N`, the Potency entry in test [1], in [4], in [5], in test [6], in test [7] and in test [12] was “inactive” throughout. Also, the Potency entry in [8] and in [9] was “inactive” throughout. The compound was called inactive in test [2] and in test [3].
Consider `CCCc1ccc(OC)cc1`, for which the Potency entry in [1], in test [11], in [4], in [5], in test [6] and in test [7] was “inactive” throughout. The Potency result in [9] is “inactive”. Moreover, the compound was called inactive in test [2] and in test [3].
On to `O=c1[nH]nc(-c2ccc([N+](=O)[O-])o2)o1`, for which the Potency result in test [1], in test [5] and in [12] was “inactive” in each case. Besides, the outcome in test [2] and in test [3] was inactive.
Turning to `O=C(OCCOCCOCCOC(=O)c1ccccc1)c1ccccc1`, the Potency result in test [1], in [4], in test [5], in test [6], in test [7] and in test [12] was “inactive” throughout. The Potency result in test [8] and in test [9] was “inactive” each time. Also, the call in test [2] and in [3] was inactive.
Regarding `N#C[C@@H]1CC(F)(F)CN1C(=O)CNC1CC2CCC(C1)N2c1ncccn1` (stereo not given in full), the Potency result in [1], in test [11], in test [4], in test [5], in test [6] and in [7] was “inactive” in each case. Also, the Potency result in test [9] and in test [10] was “inactive” each time. In addition, the compound was classed as inactive in test [2] and in [3].
On to `O=C(C1CCCCC1)N1CC(=O)N2CCCc3ccccc3C2C1` (stereo not given), for which the Potency entry in [1], in test [11], in [5], in test [6], in test [7] and in [9] was “inactive” in each case. The compound was classed as inactive in test [2] and in [3].
As for `CC[C@H](NC(C)C)[C@H](O)c1ccc(O)c2[nH]c(=O)ccc12`, the Potency entry in [1], in test [4], in test [5], in test [6], in test [7] and in test [8] was “inactive” throughout. For the same compound, the Potency result in [9], in [10] and in test [13] was “inactive” in each case. The call in test [2] and in test [3] was inactive.
`O=C(N[C@@H](Cc1ccccc1)[C@@H](O)C(=O)N1C[C@@H](O)[C@@H](O)C1)c1cc2cc(Cl)ccc2[nH]1`: the Potency entry in test [1], in test [11], in test [5], in [6] and in [7] was “inactive” throughout. The compound was called inactive in test [2] and in [3]. Further, the Potency in [10] is 54.5 µM (active).
Turning to `O=C(O)c1cc(C(=O)O)c(C(=O)O)cc1C(=O)O`, the Potency result in test [1], in [4], in [5], in test [6], in test [7] and in [12] was “inactive” each time. Moreover, the Potency entry in test [8], in test [9] and in test [10] was “inactive” in each case. The compound was called inactive in test [2] and in [3].
